In article PMC5540273 (PLoS ONE, 2017):

What follows are compounds tested on AURKA. Details: concentration: 1 μM, replicates: in singlicate; n = 1.
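Further: KINOMEscan kinase panel screen.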

Structure (SMILES) | %Inh
O=C1NC(=O)C(N2CCc3ccccc32)=C1c1cccc(Cl)c1 [SB-408010] | 25%
Cc1cn2c(=O)cc(N3CCOCC3)nc2n1Cc1cccc(Cl)c1Cl [GSK2334006] | 0%
N#Cc1c(N2CCOCC2)sc(-c2ccn[nH]2)c1-c1ccc(Cl)cc1 | 44%
CC(=O)Nc1ccc(COc2ccc(Nc3ccnc4cc(-c5ccccn5)ccc34)cc2)cc1.Cl [GW440148] | 14%
O=c1cc(N2CCOCC2)nc2n(Cc3cccc(C(F)(F)F)c3)ccn12 [GSK2297543] | 13%
Fc1ccc(-c2nn3c(OCC(F)(F)F)cccc3c2-c2ccncc2)cc1 [GW514784] | 0%
Cc1cccc(-c2nc(Nc3ccc4ncsc4c3)c3ccccc3n2)n1 [GW867588] | 22%
